This passage reports IFI results from ChEMBL document CHEMBL1156829.

The full ranking holds about 5,400 compounds; the median of “IFI” is about 2, and the highest 2% start at about 22. The entries come from a sample that favours the highest values as a whole.

The nature of the assay: NOVARTIS: Inhibition Frequency Index (IFI) - the number of HTS assays where a compound showed > 50% inhibition/induction, expressed as a percentage of the number of assays in which the compound was tested. Format: functional.
Consider `CC1OC(=O)C(C(C)C)NC(=O)C(C(C)C)OC(=O)C(C(C)C)NC(=O)C(C)OC(=O)C(C(C)C)NC(=O)C(C(C)C)OC(=O)C(C(C)C)NC(=O)C(C)OC(=O)C(C(C)C)NC(=O)C(C(C)C)OC(=O)C(C(C)C)NC1=O` (stereo not drawn), for which the IFI came to 27.7%.

For the molecule `CC(C)[C@@]1(NC(=O)[C@@H]2C[C@@H]3c4cccc5[nH]cc(c45)C[C@H]3N(C)C2)O[C@@]2(O)[C@@H]3CCCN3C(=O)[C@H](CC3CCCCC3)N2C1=O`, the IFI stood at 9.52%.

`CNC1CC2OC(C)(C1OC)n1c3ccccc3c3c4c(c5c6ccccc6n2c5c31)C(=O)NC4O` (stereo not drawn) yielded an IFI of 28.6%.

The molecule `CCC1CN2CCc3cc(OC)c(OC)cc3C2CC1CC1NCCc2cc(OC)c(OC)cc21` (stereo not drawn) had an IFI of 33.3%.

For the molecule `C=CC1CN2CCC1CC2C(OC(=O)C1CC1)c1ccnc2ccccc12` (stereo not drawn), the IFI worked out at 0%.

As for `Nc1ccc(C(=O)NN=Cc2cccc([N+](=O)[O-])c2)cc1`, the IFI was 0%.

For `O=C(NNC(=O)c1csnn1)c1ccc(C(F)(F)F)cc1`, the IFI was 3%.

On to `CC[C@H]1CN2CCc3cc(OC)c(OC)cc3[C@@H]2C[C@@H]1C[C@@H]1NCCc2cc(OC)c(OC)cc21`, for which the IFI was found to be 37%.

For the molecule `Cc1cc(N(C)C)cc(C)[n+]1OC(=O)N(c1ccccc1)c1ccccc1`, the IFI is 16.7%.

In turn, `Cc1nc(Oc2ccc3ccc(=O)oc3c2)c2c3c(sc2n1)CCCCC3` returned an IFI of 0%.

`C=CC1(O)CN2CCC1CC2[C@@H](O)c1ccnc2ccc(OC)cc12` (stereo partly drawn) yielded an IFI of 3.57%.

`CC[C@H]1CN2CC[C@@H]1C[C@@H]2[C@@H](O)c1ccnc2ccc(OC)cc12` showed an IFI of 2.16%.

For `CCCC[C@@H](C)C(O)[C@H]1C(=O)N[C@@H](CC)C(=O)N(C)CC(=O)N(C)[C@@H](CC(C)C)C(=O)N[C@@H](C(C)C)C(=O)N(C)[C@@H](CC(C)C)C(=O)N[C@@H](C)C(=O)N[C@@H](C)C(=O)N(C)[C@@H](CC(C)C)C(=O)N(C)[C@@H](CC(C)C)C(=O)N(C)[C@@H](C(C)C)C(=O)N1C` (stereo partly drawn), the IFI was determined as 3.45%.

For `O=C(Nc1ccc(Oc2ccc(OC(F)(F)F)cc2)cc1)C1CC1`, the IFI was determined as 1.57%.

`CC=C[C@H]1O[C@@](O)([C@H](C)C(O)C(C)[C@@H]2OC(=O)C(OC)=CC(C)=C[C@H](C)[C@H](O)[C@H](CC)[C@H](O)C(C)CC(C)=CC=C[C@H]2OC)C[C@@H](O[C@@H]2C[C@H](O)[C@@H](OC(N)=O)[C@H](C)O2)[C@@H]1C` (stereo partly drawn) yielded an IFI of 15%.

In the case of `CC1CC(C)CC(C)C(O)C(C#N)=CC=CCC(C2CCCC2C(=O)O)OC(=O)CC(O)C(C)C1` (stereo not drawn), the IFI worked out at 25.8%.

Consider `CCC(C)N1CCN(Cc2cccc(OC)c2OC)CC1` (stereo not drawn), for which the IFI is 3.17%.

As for `CCn1nc(/C=C/c2ccccc2)nc2c(=O)n(C)c(=O)nc1-2`, the IFI was 16.7%.

`Oc1ccccc1C=Nc1ccccc1[Te]c1ccccc1N=Cc1ccccc1O` showed an IFI of 8.21%.

`CN1C[C@@H](CSc2ccccn2)C=C2c3cccc4[nH]cc(c34)C[C@H]21`: the IFI came to 4.88%.

As for `CC(=O)N(C1=C(N(C)C)C(=O)c2ccccc2C1=O)c1ccc(F)c(F)c1`, the IFI stood at 23.1%.

Consider `CC(=O)N(C1=C(N(C)C)C(=O)c2ccccc2C1=O)c1cccc(F)c1`, for which the IFI was 15.4%.

`COc1ccccc1-n1c(/C=C/c2cc(Br)ccc2O)nc2ccccc2c1=O` had an IFI of 8.06%.

In turn, `Cn1ncnc2c(=O)n(C)c(=O)nc1-2` came in with an IFI of 26.7%.

Molecule `CC1(C)CN=C(NCc2ccccc2Cl)S1` yielded an IFI of 0%.

Regarding `C=C[C@H]1CN2CC[C@H]1C[C@H]2[C@H](OC(=O)c1cccc([N+](=O)[O-])c1)c1ccnc2ccccc12`, the IFI came out at 0.926%.

The molecule `Cc1ccc(CN2C3CCCC2CC(NC(=O)Nc2cccc(F)c2)C3)cc1` (stereo not drawn) came in with an IFI of 1.32%.

As for `COc1cc2c3c(c4cc(OC)c(OC)cc4c2cc1OC)CN1CCC[C@@H]1C3`, the IFI stood at 5.26%.

The molecule `CCOC(=O)CN(N=O)C1=C(N2CC2)C(=O)c2ccccc2C1=O` returned an IFI of 30.8%.

For the molecule `COc1cc(CN2CC3CC(C2)c2cccc(=O)n2C3)ccc1O` (stereo not drawn), the IFI was determined as 0%.

For the molecule `Cc1c2ccccc2c(C)c2ccccc12`, the IFI was 3.76%.

For the molecule `NC(=O)Oc1ccc(Cc2ccccc2)cc1`, the IFI was 0%.

In the case of `CC(=O)N(C1=C(N(C)C)C(=O)c2ccccc2C1=O)c1ccc(Cl)cc1`, the IFI was 0%.

The molecule `COc1ccc(NC2=C(N3CCCCC3)C(=O)c3ccccc3C2=O)cc1` came in with an IFI of 18.7%.

`CNCC(O)c1ccc(Cl)c(Cl)c1` (stereo not drawn) returned an IFI of 0%.

Molecule `CCCCCCCCCCCCn1ccc(=N)cc1` showed an IFI of 15.4%.

`OC1(c2ccc(Br)cc2)CCN(C2CCN(CCc3ccccc3)CC2)CC1` returned an IFI of 4.1%.

`C=CC1CN2CCC1C(C(O)c1ccnc3ccc(OC)cc13)C2` (stereo not drawn) showed an IFI of 2.29%.

`CO/C(=C\C(N)=O)C(C)C(/C=C/c1csc(-c2csc(C(C)/C=C/C=C/C(C)C)n2)n1)OC` (stereo not drawn): the IFI was 11.5%.

With `COc1ccc(C=NNc2ccnc3cc(Cl)ccc23)cc1`, the IFI came out at 4.8%.

In turn, `C=C[C@H]1CN2CC[C@H]1C[C@H]2[C@H](OC(C)=O)c1ccnc2ccccc12` returned an IFI of 1.89%.

As for `COc1ccc(Cn2cccc(C(=O)Nc3ccc(OC)cc3)c2=O)cc1`, the IFI turned out to be 5.26%.

The molecule `CC[C@H]1CN2CCc3cc(OC)c(OC)cc3[C@@H]2C[C@@H]1C[C@H]1NCCc2cc(O)c(OC)cc21` came in with an IFI of 32.3%.

In turn, `COC1=CC(C)=C[C@@H](C)[C@@H](O)[C@H](C)CC(C)=CC=C[C@H](OC)[C@@H](C(C)C(O)[C@H](C)[C@@]2(O)C[C@@H](O)[C@H](C)[C@@H](C(C)C)O2)OC1=O` (stereo partly drawn) yielded an IFI of 19.6%.

In the case of `C/C(=C\c1csc(C)n1)[C@@H]1C[C@@H]2O[C@@H]2CCC[C@H](C)C(O)[C@@H](C)C(=O)C(C)(C)[C@@H](O)CC(=O)O1` (stereo partly drawn), the IFI is 6.9%.

`O=C1c2ccccc2-c2nc3nnnn3nc21` gave an IFI of 42.9%.

`CCc1cc2c(cc1-c1csc(NC(=N)N)n1)C(C)(C)CCC2(C)C` had an IFI of 5.16%.

Take `CC=C[C@H]1O[C@@](O)([C@@H](C)C(O)C(C)[C@H]2OC(=O)C(OC)=CC(C)=C[C@@H](C)[C@H](O)C(CC)[C@@H](O)[C@H](C)CC(C)=CC=C[C@@H]2OC)C[C@@H](O[C@H]2C[C@@H](O)[C@H](OC(N)=O)[C@@H](C)O2)[C@@H]1C` (stereo partly drawn): the IFI turned out to be 17.5%.

Take `CC[C@H]1CN2CCc3cc(OC)c(OC)cc3[C@@H]2C[C@@H]1C[C@H]1NCCc2cc(OC)c(OC)cc21`: the IFI was 23.8%.

With `CN1CCN(c2nc(Cl)nc3[nH]cnc23)CC1`, the IFI turned out to be 0.699%.

With `Cc1nc2c(=O)n(C)c(=O)nc-2n(C)n1`, the IFI turned out to be 25%.

On to `CC(Cc1ccccc1)NCc1ccccc1O` (stereo not drawn), for which the IFI turned out to be 3.12%.

In turn, `C=CC1CN2CCC1CC2C(OC(=O)c1ccco1)c1ccnc2ccccc12` (stereo not drawn) came in with an IFI of 0%.
